High-throughput results from PubChem BioAssay.
Nrf2 ARE act = activates Nrf2 signaling; AREc32 ARE-luciferase reporter (MCF7-derived line), luminescence, 24 h; Potency, µM (doses to about 46.1 µM), without a hit: top-dose activation, most hits filed as activators; 410,000 tested, 0.31% active; AID 624171; note: potency is the fitted concentration of half-maximal effect; % of control where 0% means no effect; nearly all actives have a fitted effect of over 65% in size
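Quantitative high-throughput format: AREc32 reporter cells, 1000 per well, received compound by pin transfer and were incubated 24 hr at 37 deg C, 5% CO2, before Steady-Glo luminescence detection.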
LDHA block = inhibitors of human lactate dehydrogenase A | activity change, % (values are at about 110 or 230 µM) | AID 1347041 | P00338 | purified LDHA, NADH/diaphorase-resazurin fluorescence; active compounds read low | 480,000 tested, 0.15% active; in the data active = activity change below about -30%; inconclusive = mostly about -25% to -30%;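 note: plate controls were DMSO wells for no effect and wells without enzyme for full effect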
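Resorufin fluorescence (ex540/em590), read at 0 and 20 min after diaphorase/resazurin addition, reports the NADH left after a 5 min room-temperature reaction of 2 nM human LDH5 with 0.06 mM NADH and 0.2 mM pyruvate.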
12-LOX inh = ALOX12 (human) lipoxygenase inhibition. 580,000 tested, 1.1% active. P18054. purified 12hLO, xylenol orange hydroperoxide absorbance. AID 1671190. Potency, µM (doses to about 108 µM), without a hit: at the top dose activity change, negative = inhibition, usual class: inhibitors; note: potency is the fitted concentration of half-maximal effect; % is set by controls: 0 for no effect and ±100 for the full control effect
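Purified human 12hLO at 150 nM in 25 mM Hepes, 0.01% Triton X-100, pH 7.0, preincubated 15 min at room temperature with compound. Reaction started with 40 uM arachidonic acid, 30 min at room temperature. Hydroperoxide measured by Fe-xylenol orange, 573/405 nm absorbance ratio.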
Nrf2 block = Nrf2 pathway inhibition; A549 ARE-Fluc reporter, luciferase luminescence, 18-24 h; Potency, µM (top dose mostly 46 µM), for the others: at the highest dose activity change, negative = inhibition, actives largely listed as inhibitors; 360,000 tested, 2.1% active; AID 504444; note: potency is the fitted concentration of half-maximal effect; % is set by controls: 0 for no effect and ±100 for the full control effect; nearly all actives have a fitted effect of over 60% in size
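A549 ARE_Fluc cells, 5000/well, 5% FBS OPTI-MEM; compounds in dose-response, 18-24 h at 37 °C/5% CO2; CellTiter-Fluor viability read (Ex 405/Em 525), then BugLite luciferase luminescence = Nrf2 activity.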
A549 viability = counter-screen for Nrf2 inhibitors: cytotoxicity in A549 cells. A549 ARE-Fluc cells, CellTiter-Fluor viability, 18-24 h. Potency, µM (doses to about 46 µM), for the others: at the top dose activity change, negative = cytotoxicity, hits mostly inhibitors. 390,000 tested, 0.16% active. AID 504648; note: potency is the fitted concentration of half-maximal effect; % is set by controls: 0 for no effect and ±100 for the full control effect
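Cytotoxicity counterscreen: CellTiter-Fluor fluorescence was measured in A549 ARE_Fluc cells after 18-24 h of compound exposure in a concentration series. The subsequent BugLite luminescent read reports ARE-luciferase activity.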
IDH1 R132H inh = human IDH1 R132H inhibition. AID 602179. IDH1-R132H enzyme, NADPH consumption, diaphorase/resazurin fluorescence. 390,000 tested, 0.093% active. Potency, µM (highest dose often 76.6 µM), without a hit: top-dose activity change, negative = inhibition, actives largely listed as inhibitors. O75874; note: potency is the fitted concentration of half-maximal effect; % is set by controls: 0 for no effect and ±100 for the full control effect; nearly all actives have a fitted effect of over 65% in size
Target sequence (O75874 whole entry R132H, stated change not applied): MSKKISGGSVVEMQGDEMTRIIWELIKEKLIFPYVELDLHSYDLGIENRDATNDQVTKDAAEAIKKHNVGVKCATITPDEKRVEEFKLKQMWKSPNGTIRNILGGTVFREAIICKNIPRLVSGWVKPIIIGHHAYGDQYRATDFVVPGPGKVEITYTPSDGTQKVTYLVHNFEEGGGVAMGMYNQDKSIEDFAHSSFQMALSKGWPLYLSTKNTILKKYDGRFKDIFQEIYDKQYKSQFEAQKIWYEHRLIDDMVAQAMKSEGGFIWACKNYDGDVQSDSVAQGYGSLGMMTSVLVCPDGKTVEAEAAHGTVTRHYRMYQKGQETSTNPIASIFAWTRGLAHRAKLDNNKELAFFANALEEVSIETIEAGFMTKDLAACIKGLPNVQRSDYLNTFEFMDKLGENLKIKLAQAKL
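IDH1-R132H (0.5 ug/mL dispensed) in pH 7.5 Tris buffer was preincubated 30 min with compound, then given a substrate mix of 0.016 mM NADPH and 2 mM alpha-KG for 80 min at room temperature; remaining NADPH was read by diaphorase/resazurin fluorescence.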
Resorufin autofl = counter-screen for mutant IDH1 inhibitors: fluorescence interference; inhibition of signal, % at 51.2 µM; 750 tested, under 10 active; shares compounds with IDH1 R132H inh; Resorufin detection reagent fluorescence interference, cell-free;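 note: 0% = wells with normal resorufin and full inhibition = wells lacking resorufin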
WT IDH1 inh = wild-type IDH1 (human) inhibition counterscreen; shares compounds with IDH1 R132H inh; WT IDH1 enzyme, NADPH diaphorase/resazurin fluorescence; Potency, µM (top dose mostly 115 µM), inactives show top-dose activity change, negative = inhibition, usual class: inhibitors; 750 tested, 9% active; AID 623995;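 note: potency is the fitted concentration of half-maximal effect; 0% = full WT IDH1 enzyme control and full inhibition = no enzyme wells; nearly all actives have a fitted effect of over 55% in size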
Target sequence (O75874 whole entry, looked up): as the sequence (O75874 whole entry R132H, stated change not applied) above, with H132R counted along it
IDH1 R132H conf = mutant IDH1 (human) inhibition, confirmed. Potency, µM (doses to about 76.6 µM), inactives show at the top dose activity change, negative = inhibition, actives largely listed as inhibitors. AID 624002. IDH1 R132H enzyme, NADPH diaphorase/resazurin fluorescence. shares compounds with IDH1 R132H inh. 750 tested, 83% active; note: potency is the fitted concentration of half-maximal effect; nearly all actives have a fitted effect of over 50% in size
* marks the source's active call; other numbers are inactive results; ? = inconclusive; / = no result given; [ ] = another dose, or the depositor's remark. Only some compounds are listed: those with a hit (about 2.7% of all), similar ones and a draw of the others. Unless noted, calls come from the whole dose curve; as a rule, active = well fitted curve in the direction sought with a large enough effect; inconclusive = small, poorly fitted or top-dose-only effect, or another doubt; inactive = no such curve, though single readings can be large; an effect the other way counts as inactive or inconclusive.

SMILES | Nrf2 ARE act | LDHA block | 12-LOX inh | Nrf2 block | A549 viability | IDH1 R132H inh | Resorufin autofl | WT IDH1 inh | IDH1 R132H conf
COc1cccc(OCc2nc3c(n2Cc2ccccc2)C(=O)N(Cc2cccc(Cl)c2)CCN3)c1 | / | / | 6.4% | / | / | / | / | / | /
N#Cc1c2c(c(Nc3ccc(F)cc3)n3c1nc1ccccc13)CCCC2 | -0.2% | -9.0 | -8.1% | 5.2% | 5.6% | ? | 2.7 | -1.2% | 22.4µM*
COc1ccc(C)cc1-n1c(-c2ccc(Cl)cc2)cc2c1CC(C)(C)CC2=O | -0.9% | -5.1 | ? | 17.1% | -4.4% | ? | -0.7 | 0.4% | 14.1µM*
CC(=O)NS(=O)(=O)c1ccc(N=c2ssc3c2-c2cc(C)ccc2NC3(C)C)cc1 | 2.2% | -1.8 | ? | 4.2% | -12.8% | ? | 2.2 | 3.9% | 44.7µM*
Cc1cc(C)c(NC2=NCC(=O)N2C2CCCCC2)c(C)c1 | -0.7% | -1.0 | ? | -0.2% | 1.6% | 9.7% | / | / | /
O=C(Oc1ccc2c(c1)O/C(=C\c1ccncc1)C2=O)c1ccccc1 | 9.6%[9.22 µM] | 1.6 | -27.0% | -5.1% | 11.9% | 52.1µM* | 2.6 | 1.1% | 35.5µM*
CCc1ccc(S(=O)(=O)Nc2ccc3c(c2)n(C)c(=O)c(=O)n3C)cc1 | -0.5% | 2.1 | -17.5% | ? | -0.5% | 56.6% | / | / | /
CN1CCN(NC(=O)c2cc(-c3ccc(Cl)s3)nc3ccccc23)CC1 | 0.7% | -18.1 | 3.3% | 2.3% | 13.9% | ? | -2.1 | 7.0% | -1.6%
COc1cc(C2C(C#N)=C(N)N(c3sc4c(c3C#N)CCCC4)C3=C2C(=O)CC(C)(C)C3)cc(OC)c1OC (centres undefined) | 0.1% | -2.2 | / | 4.9% | -11.5% | ? | 5.7 | 7.3% | 7.94µM*
CC(C)CC(=O)Nc1ccc(N2CCN(S(C)(=O)=O)CC2)cc1 | -0.7% | -5.9 | 0.0% | 3.6% | -9.4% | -9.3% | / | / | /
CC(/C=C1\SC(=S)N(c2ccc(C(=O)O)cc2)C1=O)=C\c1ccccc1 | -0.8% | -6.9 | 35.5µM* | 2.5% | -6.7% | 23.3µM* | -4.0 | 44.7µM* | 50.1µM*
CC(=O)C1=C(c2ccc(Cl)c(Cl)c2)N(C(C)=O)n2cnnc2S1 | -0.7% | -24.8 | -26.6% | / | ? | 44.7µM* | -9.4 | 432.3% | 20µM*
CCOc1cccc(N(C(=O)C2COc3ccccc3O2)C(C(=O)NC2CCCCC2)c2ccc(O)cc2)c1 (centres undefined) | -0.1% | -0.5 | -15.0% | -9.2% | -3.2% | ? | 5.5 | 10.0% | 5.62µM*
Cc1ccc(C)c(S(=O)(=O)c2nnn3c2nc(Nc2ccc(F)c(Cl)c2)c2sccc23)c1 | 0.7% | 4.7 | 0.0% | ? | ? | ? | 3.6 | -3.1% | ?
CCC1=C(OC(=O)N(CC)CC)N2C(=O)OC(=NCC(=O)OC)[C@]2(C)[C@H]2C1=CC[C@H]1C(=O)NC(=O)[C@H]12 | -0.4% | -3.8 | 0.0% | 3.4% | -5.0% | 10.1% | / | / | /
CC(C)CCNC(=O)C(c1ccc(O)cc1)N(C(=O)C1COc2ccccc2O1)c1cccc(O)c1 (centres undefined) | 2.7% | 0.7 | ? | ? | -7.1% | ? | 6.2 | 13.7% | ?
COc1ccc(C(=O)Nc2ccc3oc(-c4ccccc4F)cc(=O)c3c2)cc1 | / | 2.8 | -1.2% | / | / | / | / | / | /
COCc1cc(=O)n2[nH]c(C)c(-c3ccc(Cl)cc3)c2n1 | -0.2% | -0.8 | -5.6% | / | / | -7.0% | / | / | /
Cc1cc(C)cc(NC(=O)c2cccs2)c1 | / | -4.0 | 16.7% | / | / | / | / | / | /
CC(Sc1nc2ccccc2o1)C(=O)C12CC3CC(CC(C3)C1)C2 (centres undefined) | / | 1.8 | 15.3% | / | / | / | / | / | /
CSc1nn(Cc2ccc(C)cc2)c(N)c1S(=O)(=O)c1ccccc1 | 0.6% | -9.2 | -7.6% | 16.4µM* | -1.5% | 31.6µM* | 1.9 | -1.8% | 10µM*
O=C(NC(Nc1nc2ccc([N+](=O)[O-])cc2s1)(C(F)(F)F)C(F)(F)F)c1cccnc1 | -1.4% | -7.2 | -26.2% | 5.8µM* | 7.31µM* | ? | 6.0 | -3.0% | 12.6µM*
O=C1NC2(C(=O)Nc3ccc(Cl)cc3)CCC(=O)N2c2ccccc21 (centres undefined) | / | 2.6 | 25.6% | / | / | / | / | / | /
CCOC(=O)c1cc(-c2ccncc2)nc2c1c(C)nn2-c1ccccn1 | 0.5% | 8.5 | -0.3% | -22.7% | -5.7% | ? | -2.4 | ? | 22.4µM*
Cc1ccc(-c2onc(C)c2C)cc1S(=O)(=O)N1CCOc2ccccc21 | 0.1% | -1.9 | -0.2% | ? | 11.7% | -5.3% | / | / | /
SMILES | Nrf2 ARE act | LDHA block | 12-LOX inh | Nrf2 block | A549 viability | IDH1 R132H inh | Resorufin autofl | WT IDH1 inh | IDH1 R132H conf
O=C(/C=C/Nc1ccc(Cl)c(C(F)(F)F)c1)c1ccccc1 | / | -2.1 | ? | / | / | / | / | / | /
CCOC(=O)C1CCCN(C(=S)NC2CCCC2)C1 (centres undefined) | 0.1% | -1.5 | 5.0% | 17.0% | -4.2% | ? | 0.9 | 10.5% | -1.8%
CCNc1nc(-c2ccc(S(=O)(=O)N3CCCC3)cc2)cs1 | / | -1.9 | ? | / | / | / | / | / | /
FC(F)(F)c1ccc(C2[C@H]3CN(Cc4ccc(-c5ccccc5)cc4)[C@H](c4ccccc4)C34CC2(c2cccnc2)C4)cc1 (some centres undefined) | 4.8% | -0.5 | -2.0% | 15.9% | -3.2% | 6.1% | / | / | /
COc1ccc2c(C(=O)c3ccc(C)cc3)n(Cc3ccc(C(N)=O)cc3)[n+]([O-])c2c1 | 10.6% | -1.4 | ? | 11.1% | -3.6% | ? | 3.7 | -18.9% | 15.8µM*
CCOc1ccc2ccccc2c1CNCC(O)c1ccccc1 (centres undefined) | / | -4.9 | 4.0% | / | / | / | / | / | /
CCCC(=O)c1ccc(Oc2ccccc2)cc1 | / | 1.8 | -4.1% | / | / | / | / | / | /
